Shown are actives, neighbours in structure and some others; about 1.8% of the full set was active somewhere.
ugtP null kill = kills S. aureus RN4220 lacking UgtP; S. aureus RN4220 ugtP deletion, OD600 growth, 16 h; hit rate 0.54% among 330,000; growth inhibition, % (no concentration beside the values); in the data active = growth inhibition above about 68%;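 note: plate controls were untreated wells for no effect and antibiotic for full effect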
PrPC surface inh = inhibitors of human cell surface prion protein PrPC; P04156; TR-FRET read-out; inhibition, % at 13.8 µM; hit rate 0.43% among 370,000; in the data active = inhibition above about 24%; note: 0% = median of the test wells and 100% = reference compound wells
Sa RN4220 lethal = kills Staphylococcus aureus RN4220 | S. aureus RN4220 growth, OD600, 16 h | inhibition, % (concentration not given with the values) | hit rate 0.33% among 330,000; in the data active = inhibition above about 85%;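 note: plate controls were untreated cells for no effect and reference antibiotic for full effect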
PfHsp40 rescue = restores yeast growth despite PfHsp40 toxicity | S. cerevisiae expressing PfHsp40, growth rescue, ATP luminescence | growth rescue, % at 12.5 µM | hit rate 0.68% among 340,000; in the data active = growth rescue above about 28%, passing the limit was not always enough;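 note: yeast W303a lacking pdr1 and pdr3 grown in galactose medium; growth measured after three days at 30 °C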
VHR inh abs = blocks human VHR1 dual specificity phosphatase | recombinant VHR phosphatase, pNPP absorbance | inhibition, % at 13.3 µM | hit rate 0.52% among 290,000 | AID 1654 | P51452; in the data active = inhibition above about 50%
Target sequence (P51452 whole entry, looked up): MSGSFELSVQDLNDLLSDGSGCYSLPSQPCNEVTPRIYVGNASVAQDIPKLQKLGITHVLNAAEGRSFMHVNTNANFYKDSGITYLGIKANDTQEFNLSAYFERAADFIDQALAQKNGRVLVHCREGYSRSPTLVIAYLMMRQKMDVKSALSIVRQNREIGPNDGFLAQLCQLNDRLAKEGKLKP
An asterisk follows results filed as active; . = no result given.

SMILES	ugtP null kill	PrPC surface inh	Sa RN4220 lethal	PfHsp40 rescue	VHR inh abs
COc1cccc(NC=C2C(=O)OC3(CCCCC3)OC2=O)c1	12.3	-0.7	5.8	314.0*	11.9
CC(C)n1cnc2c(NCc3ccccc3)cc(Cc3ccc(F)cc3)cc21	.	4.4	.	115.4*	.
CCOC1OC(C(=O)NCc2ccccc2)=CC(c2ccc(Br)cc2)C1CCCO (stereo not given)	6.9	.	4.1	.	.
COc1ccc(O)c(C(=O)CC(=O)c2ccc(F)cc2)c1	.	-3.6	.	230.5*	0.0
Cc1ccc2nc(-c3ccncc3)cc(C(=O)Nc3ccc(F)cc3C)c2c1	3.0	-14.8	-7.8	-0.8	19.2
COC(=O)c1[nH]c2ccccc2c1NC(=O)CN1CCCCCC1	1.6	-3.1	3.0	2.1	-17.2
COc1ccc(N(C(=O)c2ccncc2)S(=O)(=O)c2ccc(F)cc2)cc1	.	4.5	.	435.8*	2.5
CC(=O)c1ccc(C(=O)N2CCC(CO)(Cc3cccc(C(F)(F)F)c3)CC2)cc1	2.7	-11.4	1.5	1.2	53.3*
Cc1ccccc1OCC(=O)NCCNC(=O)c1ccccn1	1.7	5.1	0.0	0.0	54.4*
Cc1ccc(C=NN2C(=S)SC(C)(C)C2N(O)C(=O)Nc2ccc([N+](=O)[O-])cc2)cc1 (stereo not given)	-12.0	.	-5.2	.	.
CCC(=O)Nc1cc2c(C)cc(=O)oc2cc1C	1.0	-0.3	2.3	35.5*	55.6*
CCOC(=O)NNc1ccc2nonc2c1[N+](=O)[O-]	.	.	.	123.9*	-4.4
CCn1c(SCC(=O)N2CCc3ccccc32)nnc1-c1ccncc1	8.1	-4.4	5.1	-0.1	16.9
C=CCOC(=O)C1=CC(c2coc3ccccc3c2=O)CC(OCc2ccc(CO)cc2)O1 (stereo not given)	4.1	.	2.9	.	.
CC(=NNC(=O)CN1CCN(Cc2ccccc2)CC1)c1ccc([N+](=O)[O-])cc1	-4.2	.	1.2	.	.
CC12CCC(CC1=NNC(=O)COc1ccccc1Cl)C2(C)C (stereo not given)	4.7	.	6.6	.	.
O=C1c2ccc(-c3nc4ccccc4o3)cc2C(=O)N1Cc1ccccc1	.	-2.8	.	2.1	.
Cc1cccc(Cn2nnc3c2C(=O)c2ccccc2C3=O)c1	85.6*	-2.5	69.3	-1.0	13.2
O=C1C=C(c2ccc(CO)cc2)CC(c2ccc3c(c2)OCO3)C1 (stereo not given)	4.2	.	10.6	.	.
CSCCC(NC(N)=O)C(=O)NCc1ccc(Cl)cc1 (stereo not given)	6.8	2.5	1.6	80.4*	22.8
Cc1csc2nc(O)c(C(=O)NCCC3=CCCCC3)c(=O)n12	51.6	2.4	2.7	15.1	.
O=C(NNC1=C(C(=O)C(F)(F)F)CCC1)c1cccc(O)c1	24.7	-0.9	6.3	-0.8	22.3
O=C(COc1ccc(Cl)cc1)Nc1nnc(-c2ccc3c(c2)CCCC3)o1	95.9*	6.8	99.6*	-0.6	-18.5
COc1ccc(C=NNC(C)(C)C)c(OC)c1	37.9	.	2.8	.	.
Cc1nc(C)c(-c2csc(Nc3ccc(N)cc3)n2)s1	-14.1	-12.0	4.8	-0.7	57.0*
SMILES	ugtP null kill	PrPC surface inh	Sa RN4220 lethal	PfHsp40 rescue	VHR inh abs
Cn1cc(C=NNc2ccccc2)c2ccccc21	-1.6	.	1.1	.	.
COc1ccc(C=NNS(=O)(=O)c2ccc(C)cc2)cc1OC(=O)c1ccc(C)cc1	-5.1	.	-6.4	.	.
CCC(C)Sc1cc(-c2nc3cc(C)ccn3c2NC2CCCCC2)ccc1OC (stereo not given)	4.4	13.2	0.3	-0.5	.
O=C(OCc1ccccc1)c1ccc(NCc2cc(O)ccc2O)cc1	.	46.1*	.	1.3	.
COc1ccc(NC(=O)N(C)CC2Oc3c(NC(=O)Nc4ccc(C(F)(F)F)cc4)cccc3C(=O)N(C(C)CO)CC2C)cc1 (stereo not given)	-3.5	.	-6.3	.	.
COC(=O)C1CC1C(NP(=O)(c1ccccc1)c1ccccc1)c1ccccc1 (stereo not given)	-0.3	.	6.2	.	.
Nc1ccc2oc3ccccc3c2c1	2.0	6.2	-0.7	0.9	21.2
COc1ccc(C2CC(=O)C=C(c3ccccc3-c3ccccc3)C2)cc1 (stereo not given)	29.6	.	-7.3	.	.
Brc1ccc2nc(-c3ccco3)c(Cc3ccsc3)n2c1	.	34.0*	.	.	.
C=CCc1ccc(OCC(O)COc2ccc(CC=C)cc2OC)c(OC)c1	12.4	-4.3	-0.4	46.5*	-4.6
CN1CCN(c2c(F)cc3c(=O)c(C(=O)O)cn4c3c2OCN4C)CC1	99.5*	7.1	99.4*	0.0	0.9
Cc1ccc(C(C)C)c(OCC(=O)NN=CC2CCCCC2)c1	15.3	.	3.3	.	.
COc1cc(C=NNC(=O)CNc2n[nH]c(=O)[nH]c2=O)ccc1O	2.5	.	2.2	.	.
COc1ccc(NC(=O)N(C)C[C@H]2Oc3ccc(NC(=O)Nc4ccc5c(c4)OCO5)cc3C(=O)N([C@H](C)CO)C[C@@H]2C)cc1	.	8.6	.	54.3*	.
Cn1c(=O)[nH]c(=O)c2c1nc(N)n2Cc1ccccc1	7.6	-0.3	1.2	-0.5	52.0*
Cc1nc(NN=Cc2ccc(O)cc2O)cc(N2CCOCC2)n1	-4.1	.	0.1	.	.
Cc1ccccc1N(C(=O)Cc1ccsc1)C(C(=O)NC1CCCCC1)c1ccc(F)cc1 (stereo not given)	3.8	-2.3	6.3	1.9	56.3*
CCc1ccc(Nc2n[n+](-c3ccccc3)c(-c3c(Cl)cccc3Cl)s2)cc1	100.1*	11.6	100.0*	-0.8	36.9
CCN(C(C)=O)c1cnc(C=NNC(N)=S)c2ccccc12	.	9.8	.	82.3*	.
Cc1ccccc1-n1c(SCC(=O)NC(N)=O)nc2sc(-c3ccccc3)cc2c1=O	98.7*	-5.4	96.0*	0.7	4.5
Nc1ncnc2c1ncn2[C@@H]1O[C@H](CO)[C@@H](O)[C@H]1O	.	1.2	.	-3.0	4.7
O=C(Nc1nnc(C2CC2)s1)c1cc([N+](=O)[O-])ccc1N1CCCCC1	77.0	-14.6	88.7*	2.6	-1.8
O=S(=O)(Nc1ccn(-c2ccccc2)n1)c1ccc(Br)cc1	-9.7	0.7	13.7	60.1*	6.3
CCSc1ccc(C2C3C(=O)N(C)C(=O)C3[C@]3(C(=O)OC)CCCCN23)cc1 (stereo not given in full)	-13.0	.	8.5	.	.
CCN1/C(=C/c2cc[n+](CCCS(=O)(=O)[O-])c3ccccc23)Sc2ccccc21	10.5	-19.9	4.6	-0.2	21.7
SMILES	ugtP null kill	PrPC surface inh	Sa RN4220 lethal	PfHsp40 rescue	VHR inh abs
O=C(Oc1ccccc1)c1cc2ccccc2o1	100.7*	4.0	1.7	-1.5	9.6
Cc1c(C(=O)NCCSCc2cccc(C(F)(F)F)c2)cnn1-c1ccc(Cl)cc1	-9.5	14.1	-2.8	315.2*	5.1
CCC(=O)N1N=C2CC(C)(C)OCC2C1c1ccccc1 (stereo not given)	9.8	6.7	6.1	-0.8	51.3*
O=C(Nc1cccc(F)c1)c1c(O)c2ccccc2[nH]c1=O	7.6	4.5	-0.2	-0.1	50.2*
CC[C@@]12C(=O)N(c3cccc(F)c3)C(=O)N1C(c1cccc(C)c1)C1C(=O)N(Cc3ccccc3)C(=O)C12 (stereo not given in full)	5.6	.	5.6	.	.
O=c1c2ccccc2nc(-c2ccccc2)n1-c1ccccc1O	8.4	-6.1	8.1	0.1	0.3
CCOc1cc(C=NNC(=O)c2cccc([N+](=O)[O-])c2)ccc1OS(=O)(=O)c1ccccc1	98.9*	.	58.9	.	.
CCN1/C(=C/c2ccc3cc(C)ccc3[n+]2CC)Sc2ccccc21	100.5*	-9.5	100.1*	2.8	-3.8

Screening data from PubChem.
